These results are taken from the supplement of paper PMC9942566.

± gives the standard deviation of the averaged measurements.

This experiment concerns Serratia marcescens K904 PosmB-luxCDABE reporter (pMQ747). In words: PosmB-lux reporter fold induction (RLU/OD600 relative to no-compound control), highest over Biolog concentrations; higher = stronger reporter activation. The conditions noted are these: ΔrcsB mutant CMS5177; 4 h. How it is done: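 Serratia marcescens K904 (wild type) or its isogenic ΔrcsB mutant, carrying the Rcs-dependent PosmB-luxCDABE reporter plasmid pMQ747, was grown in LB at OD600 0.1 in Biolog Phenotype MicroArray plates PM11-20 for 4 h at 30-32°C. Each compound is present at 3-4 proprietary concentrations (not stated); per the Fig. S1 legend the value given is the highest fold over those wells. Three independent trials.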
Turning to `c1ccc(-c2nn(-c3ccccc3)[n+](-c3cccc4ccccc34)n2)cc1` [tetrazolium violet] (Biolog plate: PM20, well positions: B9-12), the “PosmB-lux reporter fold induction” value was determined as 0.262 ± 0.11.

`O=C(O)CN(CCN(CC(=O)O)CC(=O)O)CC(=O)O` (Biolog plate: PM15, well positions: B5-8): the “PosmB-lux reporter fold induction” value was 1.22 ± 0.17.

With `NC(CO)C(=O)NO` (racemic) [D,L-Serine hydroxamate] (Biolog plate: PM12, well positions: C9-12), the “PosmB-lux reporter fold induction” value was determined as 1.74 ± 1.6.

`CN(C)c1ccc(O)c2c1C[C@H]1C[C@H]3[C@H](N(C)C)C(O)=C(C(N)=O)C(=O)[C@@]3(O)C(O)=C1C2=O` [Minocycline] (Biolog plate: PM11, well positions: C9-12): the “PosmB-lux reporter fold induction” value is 1.8 ± 0.42.

For the compound `O=C1OC(CN2CCOCC2)CN1/N=C/c1ccc([N+](=O)[O-])o1` (stereo not drawn) [Furaltadone] (Biolog plate: PM14, well positions: A5-8), the “PosmB-lux reporter fold induction” value amounted to 1.51 ± 0.47.

Turning to `CC(CN1c2ccccc2Sc2ccccc21)N(C)C` (stereo not drawn) [Promethazine] (Biolog plate: PM14, well positions: H5-8), the “PosmB-lux reporter fold induction” value was found to be 1.43 ± 0.21.

As for `CCCCCCCC[N+](C)(CCCCCCCC)CCCCCCCC` [methyltrioctyl-ammonium chloride] (Biolog plate: PM19, well positions: B1-4), the “PosmB-lux reporter fold induction” value turned out to be 2.23 ± 1.5.

For the compound `C[C@@H]1NC(=O)[C@@H](N)CNC(=O)[C@H](C2CCNC(=N)N2)NC(=O)/C(=C/NC(N)=O)NC(=O)[C@H](CNC(=O)CC(N)CCCN)NC1=O.N=C1NCC[C@H]([C@@H]2NC(=O)/C(=C/NC(N)=O)NC(=O)[C@H](CNC(=O)C[C@@H](N)CCCN)NC(=O)[C@H](CO)NC(=O)[C@@H](N)CNC2=O)N1` [Capreomycin] (Biolog plate: PM11, well positions: D1-4), the “PosmB-lux reporter fold induction” value was 1.09 ± 0.081.

As for `CN(C)[C@@H]1C(O)=C(C(N)=O)C(=O)[C@@]2(O)C(O)=C3C(=O)c4c(O)ccc(Cl)c4[C@@](C)(O)[C@H]3C[C@@H]12` [Chlortetracycline] (Biolog plate: PM11, well positions: A5-8), the “PosmB-lux reporter fold induction” value stood at 1.3 ± 0.26.

Regarding `CO[C@@H]1[C@@H](O[C@@H]2O[C@H](C)[C@@H](O[C@H]3C[C@@](C)(O)[C@@H](OC(=O)CC(C)C)[C@H](C)O3)[C@H](N(C)C)[C@H]2O)[C@@H](CC=O)C[C@@H](C)[C@@H](O)/C=C/C=C/C[C@@H](C)OC(=O)C[C@H]1OC(C)=O` [josamycin] (Biolog plate: PM19, well positions: A2-4), the “PosmB-lux reporter fold induction” value is 9.66 ± 6.6.

With `NC(CO)C(=O)NNCc1ccc(O)c(O)c1O` (stereo not drawn) [Benserazide] (Biolog plate: PM20, well positions: A9-12), the “PosmB-lux reporter fold induction” value amounted to 0.916 ± 0.14.

With `NC(=O)N/N=C/c1ccc([N+](=O)[O-])o1` [5-Nitro-2-furaldehyde semicarbazone] (Biolog plate: PM15, well positions: E5-8), the “PosmB-lux reporter fold induction” value is 3.61 ± 0.9.

In the case of `NC[C@@H]1O[C@H](O[C@H]2[C@@H](O)[C@H](O[C@@H]3[C@@H](O)[C@H](N)C[C@H](N)[C@H]3O[C@H]3O[C@H](CO)[C@@H](O)[C@H](O)[C@H]3N)O[C@@H]2CO)[C@H](N)[C@@H](O)[C@@H]1O` [Paromomycin] (Biolog plate: PM12, well positions: C1-4), the “PosmB-lux reporter fold induction” value is 1.42 ± 0.79.

As for `CO[C@H]1/C=C/O[C@@]2(C)Oc3c(C)c(O)c4c(O)c(c(/C=N/N5CCN(C)CC5)c(O)c4c3C2=O)NC(=O)/C(C)=C\C=C\[C@H](C)[C@H](O)[C@@H](C)[C@@H](O)[C@@H](C)[C@H](OC(C)=O)[C@@H]1C` [Rifampicin] (Biolog plate: PM12, well positions: H5-8), the “PosmB-lux reporter fold induction” value worked out at 17.2 ± 8.3.

In the case of `Cc1ccc2c(Cl)cc(Cl)c(O)c2n1` [5,7-Dichloro-8-hydroxy-quinaldine] (Biolog plate: PM15, well positions: B9-12), the “PosmB-lux reporter fold induction” value was 1.27 ± 0.13.

Turning to `Cc1cc(N)c2ccccc2[n+]1CCCCCCCCCC[n+]1c(C)cc(N)c2ccccc21` [Dequalinium chloride] (Biolog plate: PM13, well positions: A5-8), the “PosmB-lux reporter fold induction” value turned out to be 1.05 ± 0.21.

Take `c1ccc(-c2ccccn2)nc1` [2,2'-Dipyridyl] (Biolog plate: PM13, well positions: B5-8): the “PosmB-lux reporter fold induction” value was 1.71 ± 1.3.

As for `CC1(C)S[C@@H]2[C@H](NC(=O)Cc3ccccc3)C(=O)N2[C@H]1C(=O)O` [Penicillin G] (Biolog plate: PM12, well positions: A2-4), the “PosmB-lux reporter fold induction” value was determined as 1.02 ± 0.19.
